# Laboratory results: PubChem BioAssay
# Experiments:
# [1] = system: Human papillomavirus type 1a protein E7 (residues 44-93); test: HPV1a E7 fragment binders on microarrays, primary screen, biochemical, small-molecule microarray, residues 44-93, 635 nm fluorescence (AID 1108); conditions: small-molecule microarray binding, fluorescence 635 nm; higher = more signal;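 further: E7 fragment applied at 1 µg/mL in TBST for 1 h at 4 C; score combines spot fluorescence with its signal to noise ratio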
# [2] = modulators of HCV replicon luciferase signal, primary screen, HCV replication inhibitor project, Huh7 cells, luciferase reporter (AID 1109); conditions: 48 h, higher = more signal;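 further: huh7 hepatoma cells harbouring a luciferase neomycin HCV replicon reporter; luciferase luminescence as measure of HCV replicon replication; test concentration not given here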
# [3] = molecular target: Left-right determination factor 2 (Homo sapiens) (UniProt O00292); test: LEFTY2 binders on small-molecule microarrays, primary screen, biochemical, small-molecule microarray, 635 nm fluorescence scan (AID 1110); conditions: LEFTY2 binding, higher = more signal
# Chain of Left-right determination factor 2 (Homo sapiens) (O00292 whole entry, looked up): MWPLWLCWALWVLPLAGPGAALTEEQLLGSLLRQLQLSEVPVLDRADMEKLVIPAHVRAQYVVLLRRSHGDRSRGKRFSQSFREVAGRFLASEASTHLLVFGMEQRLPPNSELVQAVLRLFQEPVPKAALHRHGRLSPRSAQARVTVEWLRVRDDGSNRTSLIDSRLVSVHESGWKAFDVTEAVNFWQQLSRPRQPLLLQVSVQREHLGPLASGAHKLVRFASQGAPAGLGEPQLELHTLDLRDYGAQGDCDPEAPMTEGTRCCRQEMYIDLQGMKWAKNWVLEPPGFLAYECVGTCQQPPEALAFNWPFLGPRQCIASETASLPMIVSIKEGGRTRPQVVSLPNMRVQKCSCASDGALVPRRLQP
# [4] = molecular target: Calmodulin-1 (Homo sapiens) (UniProt P0DP23); test: CALM1 binders on microarrays, EGTA buffer, profiling panel, biochemical, small-molecule microarray, Cy5-labelled CALM1 (AID 1111); conditions: Cy5-CALM1 binding fluorescence, higher = more signal;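 further: labelled calmodulin applied in Tris saline Tween buffer holding calcium plus EGTA and DTT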
# [5] = molecular target: Calmodulin-1 (Homo sapiens) (UniProt P0DP23); test: calcium-bound CALM1 binders on microarrays, profiling panel, artefact control for SMM control-protein annotation, biochemical, small-molecule microarray, Cy5-labelled CALM1, plus calcium (AID 1112); conditions: Cy5-CALM1 binding fluorescence, higher = more signal;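 further: score merges spot fluorescence with signal to noise from triplicate slides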
# [6] = small-molecule microarray binders of probe aWnt5a, primary screen, biochemical, biotinylated probe, 635/667 nm fluorescence (AID 1113); conditions: higher = more signal;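 further: score merges 667 nm fluorescence intensity with signal-to-noise per printed feature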
# [7] = small-molecule microarray binders of probe aShh, primary screen, biochemical, biotinylated probe, 635/667 nm fluorescence (AID 1114); conditions: higher = more signal;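 further: probe is biotin-labelled aShh protein from a stem cell growth factor screen; measures binding of labelled protein to compounds printed on the slide; score merges feature fluorescence at 667 nm with signal-to-noise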
# [8] = small-molecule microarray binders of probe aNog, primary screen, biochemical, biotinylated probe, 635/667 nm fluorescence (AID 1115); conditions: higher = more signal;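 further: probe is biotinylated aNog protein used at 0.15 µg/mL for 1 h at 4 C; z-score combines 667 nm fluorescence of each spot with its signal to noise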
# [9] = molecular target: Torsin-1A-interacting protein 1 (Homo sapiens) (UniProt Q5JTV8); test: LAP1 binders from COS7 cell lysate, primary screen, small-molecule microarray, 635/667 nm fluorescence (AID 1116); conditions: COS7-hLAP1 lysate binding, 635 nm fluorescence, higher = more signal
# Chain of Torsin-1A-interacting protein 1 (Homo sapiens) (Q5JTV8 whole entry, looked up): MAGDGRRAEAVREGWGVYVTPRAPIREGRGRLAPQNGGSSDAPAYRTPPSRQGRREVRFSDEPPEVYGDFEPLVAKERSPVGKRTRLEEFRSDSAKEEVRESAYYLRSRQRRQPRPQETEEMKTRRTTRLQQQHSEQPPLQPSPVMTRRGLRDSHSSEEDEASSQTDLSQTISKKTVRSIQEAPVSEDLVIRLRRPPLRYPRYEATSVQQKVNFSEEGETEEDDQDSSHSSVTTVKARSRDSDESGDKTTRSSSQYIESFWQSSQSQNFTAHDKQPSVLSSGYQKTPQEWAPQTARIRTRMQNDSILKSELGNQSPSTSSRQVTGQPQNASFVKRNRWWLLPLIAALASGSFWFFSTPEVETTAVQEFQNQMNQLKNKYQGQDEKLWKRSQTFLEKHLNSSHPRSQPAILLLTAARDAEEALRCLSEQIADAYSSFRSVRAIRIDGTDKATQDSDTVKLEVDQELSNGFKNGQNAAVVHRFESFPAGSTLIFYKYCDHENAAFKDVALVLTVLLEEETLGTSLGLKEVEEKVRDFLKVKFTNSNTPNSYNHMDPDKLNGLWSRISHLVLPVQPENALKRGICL
# [10] = molecular target: Alpha-bungarotoxin (Bungarus multicinctus) (UniProt P60615); test: alpha-bungarotoxin binders on microarray, profiling panel, artefact control for SMM control protein annotation, biochemical, small-molecule microarray, Alexa647 label, 635/667 nm fluorescence (AID 1117); conditions: alpha-BTX-A647 binding fluorescence, higher = more signal
# Chain of Alpha-bungarotoxin (Bungarus multicinctus) (P60615 whole entry, looked up): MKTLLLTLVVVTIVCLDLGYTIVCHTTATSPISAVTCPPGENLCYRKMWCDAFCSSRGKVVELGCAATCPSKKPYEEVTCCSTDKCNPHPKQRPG
smiles,measurement,setting,value
O=C1c2ccccc2[C@@]2(Cc3ccccc3N(CC(F)(F)F)C2=O)[C@H](c2ccc(CO)cc2)N1Cc1ccccc1Cl,composite z-score,[1],0.265
same,z-score,[2],0.078
same,composite z-score,[3],0.547
same,composite z-score,[4],-0.146
same,composite z-score,[5],-0.684
same,composite z-score,[6],-0.166
same,composite z-score,[7],-0.17
same,composite z-score,[8],-0.282
same,composite z-score,[9],0.156
same,composite z-score,[10],0.287
CCCCC=C[C@@H](NC(=O)Oc1cccc(C(F)(F)F)c1)c1ccccc1,composite z-score,[1],1.18
same,z-score,[2],-1.07
same,composite z-score,[3],-0.143
same,composite z-score,[4],1.85
same,composite z-score,[5],1.11
same,composite z-score,[6],1.04
same,composite z-score,[7],1.97
same,composite z-score,[8],0.59
same,composite z-score,[9],0.503
same,composite z-score,[10],1.62
CC[C@@H]1C=C(C(=O)O)[C@H](c2ccco2)N1S(=O)(=O)c1ccc(C)cc1,composite z-score,[1],-0.11
same,z-score,[2],-1.22
same,composite z-score,[3],-0.0532
same,composite z-score,[4],-0.256
same,composite z-score,[5],-0.841
same,composite z-score,[6],-0.0529
same,composite z-score,[7],-0.0146
same,composite z-score,[8],0.0051
same,composite z-score,[9],0.018
same,composite z-score,[10],0.396
O=C(NCC(F)(F)F)[C@@H]1c2ccccc2C(=O)N(C2CCCCC2)[C@H]1c1ccc(CO)cc1,composite z-score,[1],0.268
same,z-score,[2],-1.7
same,composite z-score,[3],-0.382
same,composite z-score,[4],0.218
same,composite z-score,[5],-0.403
same,composite z-score,[6],-0.172
same,composite z-score,[7],-0.138
same,composite z-score,[8],-0.342
same,composite z-score,[9],-0.257
same,composite z-score,[10],1.43
CCOc1cc(C(O)C2C=CC3C(=O)N(c4ccccc4)C(=O)C3N2Nc2ccccc2)ccc1O (stereo not given),composite z-score,[1],1.31
same,z-score,[2],-0.0374
same,composite z-score,[3],0.181
same,composite z-score,[4],0.0041
same,composite z-score,[5],-0.748
same,composite z-score,[6],-0.0312
same,composite z-score,[7],0.191
same,composite z-score,[8],0.387
same,composite z-score,[9],0.604
same,composite z-score,[10],0.147
COCCCNC(=O)[C@@]1(Cc2ccccc2)N=C(c2ccc(OCCCO)cc2)O[C@H]1c1ccccc1,composite z-score,[1],0.53
same,z-score,[2],-1.39
same,composite z-score,[3],-0.582
same,composite z-score,[4],2.34
same,composite z-score,[5],1.05
same,composite z-score,[6],-0.174
same,composite z-score,[7],-0.36
same,composite z-score,[8],-0.442
same,composite z-score,[9],1.96
same,composite z-score,[10],2.34
CCOC(=O)[C@H]1CC=C2CC1C(=O)N1CCC[C@@H]1[C@@H]2O[Si](C)(C)C(C)(C)C (stereo not given in full),composite z-score,[1],-0.404
same,z-score,[2],-3.01
same,composite z-score,[3],0.377
same,composite z-score,[4],-1.45
same,composite z-score,[5],-1.61
same,composite z-score,[6],-0.237
same,composite z-score,[7],-0.297
same,composite z-score,[8],0.14
same,composite z-score,[9],-0.523
same,composite z-score,[10],-1.15
[N-]=[N+]=Nc1ccccc1C[C@@]1(C(=O)NCCN2CCOCC2)N=C(c2ccc(OCCCO)cc2)O[C@@H]1c1ccccc1,composite z-score,[1],1.47
same,z-score,[2],-1.32
same,composite z-score,[3],0.248
same,composite z-score,[4],0.797
same,composite z-score,[5],-0.3
same,composite z-score,[6],-0.0303
same,composite z-score,[7],0.315
same,composite z-score,[8],-0.462
same,composite z-score,[9],0.819
same,composite z-score,[10],0.597
COc1ccc(NN2C(C(O)c3ccc([N+](=O)[O-])cc3)C=CC3C(=O)N(C4CCCCC4)C(=O)C32)cc1 (stereo not given),composite z-score,[1],1.35
same,z-score,[2],0.376
same,composite z-score,[3],-0.0693
same,composite z-score,[4],1.04
same,composite z-score,[5],0.212
same,composite z-score,[6],-0.0758
same,composite z-score,[7],0.368
same,composite z-score,[8],0.797
same,composite z-score,[9],0.55
same,composite z-score,[10],0.799
C=CCOC(=O)[C@@H]1[C@H]2C(=O)O[C@H](c3ccccc3)[C@H](c3ccccc3)N2[C@H](c2ccc(OCCOC(=O)[C@@H]3C[C@@H]4C(=O)N5CCC[C@H]5C(=O)N4[C@@H]3c3ccc(O)cc3)cc2)[C@@]12C(=O)Nc1ccc(I)cc12,composite z-score,[1],1.33
same,z-score,[2],-0.64
same,composite z-score,[3],0.761
same,composite z-score,[4],2.06
same,composite z-score,[5],0.481
same,composite z-score,[6],-0.145
same,composite z-score,[7],-0.0793
same,composite z-score,[8],-0.331
same,composite z-score,[9],1.4
same,composite z-score,[10],0.327
CN1C(=O)C2C=CC(C(O)C3=C[C@H]4C[C@@H](C3)C4(C)C)N(Nc3ccccc3)C2C1=O (stereo not given in full),composite z-score,[1],1.41
same,z-score,[2],-0.181
same,composite z-score,[3],0.269
same,composite z-score,[4],0.18
same,composite z-score,[5],-0.162
same,composite z-score,[6],0.14
same,composite z-score,[7],0.13
same,composite z-score,[8],0.612
same,composite z-score,[9],0.802
same,composite z-score,[10],0.647
COCCOC(=O)N1C(=O)[C@@]2(c3cc(C#CCCO)ccc31)[C@H](C(=O)Nc1nc3ccccc3s1)[C@H]1C(=O)O[C@H](c3ccccc3)[C@H](c3ccccc3)N1[C@@H]2c1ccc(OCCO)cc1,composite z-score,[1],1.32
same,z-score,[2],-1.81
same,composite z-score,[3],0.774
same,composite z-score,[4],1.08
same,composite z-score,[5],-0.263
same,composite z-score,[6],0.115
same,composite z-score,[7],0.0898
same,composite z-score,[8],-0.22
same,composite z-score,[9],1.14
same,composite z-score,[10],0.772
O=C1OCCC/C=C\[C@H]2OC34C=CCN(c5ccc6ccccc6c5)C(=O)[C@H]3N(CCCCCCO)C(=O)[C@@H]4C12 (stereo not given in full),composite z-score,[1],-1.45
same,z-score,[2],-0.625
same,composite z-score,[3],-0.955
same,composite z-score,[4],-0.761
same,composite z-score,[5],-0.384
same,composite z-score,[6],-0.176
same,composite z-score,[7],-0.179
same,composite z-score,[8],-0.388
same,composite z-score,[9],2.93
same,composite z-score,[10],-0.182
C=CCOC(=O)[C@H]1[C@@H]2C(=O)O[C@@H](c3ccccc3)[C@@H](c3ccccc3)N2[C@@H](c2ccc(OCCOC(=O)[C@@H]3C[C@@H]4C(=O)N5CCC[C@H]5C(=O)N4[C@@H]3c3cccc(OCCO)c3)cc2)[C@]12C(=O)Nc1ccccc12,composite z-score,[1],0.862
same,z-score,[2],-1.24
same,composite z-score,[3],0.91
same,composite z-score,[4],0.551
same,composite z-score,[5],0.0319
same,composite z-score,[6],0.0079
same,composite z-score,[7],0.0381
same,composite z-score,[8],-0.378
same,composite z-score,[9],0.834
same,composite z-score,[10],1.34
C=CCOC(=O)[C@H]1[C@@H]2C(=O)O[C@@H](c3ccccc3)[C@@H](c3ccccc3)N2[C@@H](c2ccc(OCCOC(=O)[C@@H]3C[C@@H]4C(=O)N[C@@H](CCCCN(C)C)C(=O)N4[C@@H]3c3ccc(O)cc3)cc2)[C@]12C(=O)Nc1ccc(I)cc12,composite z-score,[1],-0.562
same,z-score,[2],-2.99
same,composite z-score,[3],0.698
same,composite z-score,[4],0.134
same,composite z-score,[5],-0.547
same,composite z-score,[6],-0.113
same,composite z-score,[7],0.462
same,composite z-score,[8],1.18
same,composite z-score,[9],1.36
same,composite z-score,[10],1.32
C#CCN(CC1=CCCCC1)[C@H](c1ccccc1Br)[C@@H](O)Cc1ccccc1,composite z-score,[1],-0.0413
same,z-score,[2],-2.33
same,composite z-score,[3],-1.07
same,composite z-score,[4],-0.929
same,composite z-score,[5],-0.568
same,composite z-score,[6],-0.118
same,composite z-score,[7],0.108
same,composite z-score,[8],-0.368
same,composite z-score,[9],0.632
same,composite z-score,[10],0.92
CC1(C)[C@@H]2CC(C(O)C3C=CC4C(=O)N(c5ccccc5)C(=O)C4N3Nc3ccccc3)=C[C@H]1C2 (stereo not given in full),composite z-score,[1],0.455
same,z-score,[2],-0.595
same,composite z-score,[3],-0.158
same,composite z-score,[4],0.718
same,composite z-score,[5],-0.374
same,composite z-score,[6],0.0044
same,composite z-score,[7],0.241
same,composite z-score,[8],-0.43
same,composite z-score,[9],0.873
same,composite z-score,[10],0.577
CC(C)N1C(=O)[C@@]2(Cc3ccccc31)c1ccccc1C(=O)N(C1CCCCC1)[C@H]2c1ccc(CO)cc1,composite z-score,[1],0.683
same,z-score,[2],-1.26
same,composite z-score,[3],0.0232
same,composite z-score,[4],-0.435
same,composite z-score,[5],-0.56
same,composite z-score,[6],-0.063
same,composite z-score,[7],-0.195
same,composite z-score,[8],-0.399
same,composite z-score,[9],0.103
same,composite z-score,[10],0.284
